Inconclusive results are not listed. Activity calls are given as the source filed them.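 How the source made its calls, unless noted: active means normalized viability below 100% at a tested concentration; inactive means the rest.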
Assays:
[1] = growth inhibition of DIPG glioma cells, dose response, cell-based, SU-DIPG-XIII, MIPE4.0, CellTiter-Glo, qHTS (AID 1347061; cut-off not given, nearly all actives have AC50 up to about 37 µM;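 further: cells exposed to compound for 48 hours before readout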); details: SU-DIPG-XIII viability, CellTiter-Glo ATP luminescence
[2] = growth inhibition of DIPG glioma cells, dose response, cell-based, SU-DIPG-IV, MIPE4.0, CellTiter-Glo, qHTS (AID 1347063; cut-off not given, nearly all actives have AC50 up to about 30 µM;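 further: compound exposure lasted 48 hours before the viability readout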); details: SU-DIPG-IV viability, CellTiter-Glo ATP luminescence
[3] = growth inhibition of DIPG glioma cells, dose response, cell-based, SU-DIPG-XIII, MIPE5.0, CellTiter-Glo, qHTS (AID 1347064; cut-off not given, nearly all actives have AC50 up to about 23 µM;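 on AC50: cells exposed to compound for 48 hours before the viability read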); details: SU-DIPG-XIII viability, CellTiter-Glo ATP luminescence
[4] = viability loss in pontine glioma line – cell-based, SU-DIPG-XXV, MIPE5.0, CellTiter-Glo, qHTS, dose response (AID 1347065; cut-off not given, nearly all actives have AC50 up to about 26 µM;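 further: cells exposed to compound for 48 hours before ATP readout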); details: CellTiter-Glo ATP luminescence
[5] = SU-DIPG-VI glioma cell viability, MIPE4.0 library, CellTiter-Glo luminescence, qHTS (AID 1347066; cut-off not given, nearly all actives have AC50 up to about 30 µM;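 further: cells exposed to compound for 48 hours before readout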); details: CellTiter-Glo ATP luminescence
[6] = JHH-DIPG-1 glioma cell viability, MIPE5.0 library, CellTiter-Glo luminescence, qHTS (AID 1347067; cut-off not given, nearly all actives have AC50 up to about 26 µM;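 further: cells exposed to compound for 48 hours before readout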); details: JHH-DIPG-1 glioma viability, CellTiter-Glo ATP luminescence
[7] = SU-DIPG-XXV glioma cell viability, MIPE5.0 library, qHTS (AID 1347068; cut-off not given, nearly all actives have IC50 up to about 30 µM;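 on IC50: cells exposed to compound for 48 hours before viability readout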)
[8] = growth inhibition of DIPG glioma cells, dose response, cell-based, JHH-DIPG-1, MIPE4.0, CellTiter-Glo, qHTS (AID 1347062; cut-off not given, nearly all actives have AC50 up to about 27 µM;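 on AC50: cells exposed to compound for two days before readout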); details: JHH-DIPG-1 viability, CellTiter-Glo ATP luminescence
[9] = sensitizers of A549 cells to miR-34 induction, primary screen, imaging, A549 dox-inducible miR-34, nuclei and caspase counts (AID 1347080;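 active means compounds whose cell count with miR-34 switched on is under 0.7 times the count with it off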); details: A549 miR-34 inducible, Hoechst nuclei count, 48 h
[10] = survival rescue of mitochondrial mutant cells in low glucose, primary screen, MELAS cybrids, Rieske KO mouse fibroblasts, CellTiter-Glo (AID 1508586;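 active means mean z-score across replicates of 1.96 or higher in either the MELAS or the Rieske mutant cell line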;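 further: z relative to plate mean and SD of compound and empty wells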)
[11] = viability rescue of complex I mutant cybrids, primary screen, cell-based, galactose medium, ATP luminescence (AID 1645843;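 active means z-score of at least 1.8 in each of two replicates, scored against plate mean and spread of sample wells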;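 further: positive z means more ATP and so rescue of galactose-driven cybrid death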); details: complex I mutant cybrid cells, 72 h, stronger effect = higher value
[12] = ovarian cancer cell viability with rucaparib, profiling panel, oncology-focused library, rucaparib conditional (AID 1508598); details: patient-derived ovarian cancer cells, CellTiter-Glo viability, 144 h, stronger effect = lower value
[13] = measured here: relative caspase fold change +Dox/-Dox
[14] = measured here: total cells with miR-34 induction, stronger effect = lower value
[15] = measured here: total cells without miR-34 induction
[16] = MELAS cybrid survival, CellTiter-Glo 48 h, stronger effect = higher value
[17] = Rieske KO mouse fibroblast survival, CellTiter-Glo 72 h
[18] = stronger effect = lower value, cell number ratio, induced over uninduced

COC[C@H]1OC(=O)c2coc3c2[C@@]1(C)C1=C(C3=O)[C@@H]2CC[C@H](O)[C@@]2(C)C[C@H]1OC(C)=O
AC50 [1]: 16.6 µM (active) | AC50 [2]: 1.18 µM (active) | AC50 [3]: 9.34 µM (active) | AC50 [4]: 1.66 µM (active) | AC50 [5]: 14.8 µM (active) | AC50 [6]: 5.9 µM (active) | outcome [7]: inactive

C[C@H]1[C@@H](CC(C[C@H]2O[C@@H]3O[C@]4(C)CC[C@H]5[C@H](C)CC[C@@H]([C@H]2C)[C@@]35OO4)CS(=O)(=O)c2ccc(COC(=O)N(C)C)cc2)O[C@@H]2O[C@]3(C)CC[C@H]4[C@H](C)CC[C@@H]1[C@@]24OO3 (stereo partly specified)
AC50 [2]: 0.209 µM (active)

CC(=O)OCC1=C(C(=O)O)N2C(=O)[C@@H](N)[C@@H]2SC1
outcome [1]: inactive | outcome [5]: inactive

CO/C1=C/C(C)=C\[C@@H](C)[C@@H](O)[C@@H](C)C/C(C)=C\C=C/[C@H](OC)[C@@H]([C@@H](C)[C@@H](O)[C@H](C)[C@@]2(O)C[C@@H](O)[C@H](C)[C@@H](C(C)C)O2)OC1=O
AC50 [8]: 11.8 µM (active) | AC50 [2]: 9.35 µM (active) | AC50 [4]: 0.393 µM (active) | AC50 [5]: 3.72 µM (active) | AC50 [6]: 9.86 µM (active) | IC50 [7]: 0.0494 µM (active)

CC[C@@H]1[C@@H](C)O[C@@](O)([C@@H](C)[C@H](O)[C@H](C)[C@H]2OC(=O)/C=C/C=C/[C@H](C)[C@@H]([C@@H](C)[C@@H](O)[C@H](C)[C@@]3(O)C[C@@H](O[C@H]4C[C@H](O)[C@H](O)[C@H](C)O4)[C@H](CC)[C@@H](C)O3)OC(=O)/C=C/C=C/[C@@H]2C)C[C@H]1O[C@H]1C[C@H](O)[C@H](O)[C@H](C)O1
AC50 [8]: 0.59 µM (active) | AC50 [2]: 0.743 µM (active) | AC50 [5]: 0.469 µM (active)

CC1(N2CCC(n3c([C@@H]4CCCNC4)nc4ccccc43)CC2)CCCCCCC1
outcome [1]: inactive | AC50 [8]: 14.8 µM (active) | IC50 [7]: 20.9 µM (active)

CCC(=O)OC1CCC2C3CCC4=CC(=O)CC[C@@]4(C)C3CC[C@]12C (stereo partly specified)
outcome [8]: inactive | outcome [2]: inactive | outcome [5]: inactive

C[C@](O)(CS(=O)(=O)c1ccc(F)cc1)C(=O)Nc1ccc(C#N)c(C(F)(F)F)c1
AC50 [8]: 2.35 µM (active) | AC50 [2]: 1.66 µM (active) | fold change ([9]; stronger effect = lower value): 0.814 (inactive) | fold change [9, 13]: 0.512 | cell count [9, 14]: 7480 | cell count [9, 15]: 9190 | z-score [10, 16]: 0.389 (inactive) | z-score [10, 17]: -0.102 | z-score [11]: -0.71 (inactive)

Cc1sc2c(c1C)C(c1ccc(Cl)cc1)=N[C@@H](CC(=O)OC(C)(C)C)c1nnc(C)n1-2
AC50 [1]: 18.7 µM (active) | AC50 [4]: 2.63 µM (active) | AC50 [6]: 16.6 µM (active)

Cc1c(C(=O)Nc2cccc(C(F)(F)F)c2)cc(-c2ccccc2)n1CCCN1CCOCC1
AC50 [2]: 18.7 µM (active) | outcome [3]: inactive

CC(C)(NC(=O)O[C@@H]1CN2CCC1CC2)c1csc(-c2ccc(F)cc2)n1
outcome [3]: inactive | outcome [4]: inactive | outcome [6]: inactive | outcome [7]: inactive

C[C@H](Nc1ncnc2nc[nH]c12)c1nc2ccc(F)cc2c(=O)n1-c1ccccc1
AC50 [4]: 14.8 µM (active) | outcome [7]: inactive

C[C@]12CCC3c4ccc(OC(=O)N(CCCl)CCCl)cc4CCC3C1CC[C@@H]2O (stereo partly specified)
fold change ([9]; stronger effect = lower value): 1.19 (inactive) | fold change [9, 13]: 0.867 | cell count [9, 14]: 2030 | cell count [9, 15]: 1700

CN[C@@H]1CC2OC(C)([C@@H]1OC)n1c3ccccc3c3c4c(c5c6ccccc6n2c5c31)C(=O)NC4 (stereo partly specified)
fold change ([9]; stronger effect = lower value): 0.831 (inactive) | fold change [9, 13]: 0.918 | cell count [9, 14]: 692 | cell count [9, 15]: 832

C=C(C)[C@H]1O[C@H]2CC[C@@]3(C)[C@@](O)(CC[C@H]4[C@@H]5OC(C)(C)[C@H]6C[C@@H]7C(=C)Cc8c(Cl)cc9[nH]c(c5c9c8[C@@]76O)[C@@]43C)[C@]23O[C@@H]3[C@H]1O
fold change ([9]; stronger effect = lower value): 1.28 (inactive) | fold change [9, 13]: 1.48 | cell count [9, 14]: 1060 | cell count [9, 15]: 826

Cc1sc2c(c1C)C(c1ccc(Cl)cc1)=N[C@@H](CC(N)=O)c1nnc(C)n1-2
outcome [6]: inactive | outcome [7]: inactive | viability ([12]; at 0.000305 µM, OCI-C5x cells, with rucaparib 10 µM, 100% = cells with rucaparib alone): 106% (inactive) | viability ([12]; at 0.000305 µM, OCI-C5x cells, without rucaparib): 111% (inactive) | viability ([12]; at 0.000305 µM, OCI-P5x cells, with rucaparib 20 µM, 100% = cells with rucaparib alone): 89.8% (active) | viability ([12]; at 0.000305 µM, OCI-P5x cells, without rucaparib): 93.2% (active) | viability ([12]; at 0.00122 µM, OCI-C5x cells, with rucaparib 10 µM, 100% = cells with rucaparib alone): 111% (inactive) | viability ([12]; at 0.00122 µM, OCI-C5x cells, without rucaparib): 124% (inactive) | viability ([12]; at 0.00122 µM, OCI-P5x cells, with rucaparib 20 µM, 100% = cells with rucaparib alone): 100% (inactive) | viability ([12]; at 0.00122 µM, OCI-P5x cells, without rucaparib): 96.7% (active) | viability ([12]; at 0.00488 µM, OCI-C5x cells, with rucaparib 10 µM, 100% = cells with rucaparib alone): 99.7% (active) | viability ([12]; at 0.00488 µM, OCI-C5x cells, without rucaparib): 94.7% (active) | viability ([12]; at 0.00488 µM, OCI-P5x cells, with rucaparib 20 µM, 100% = cells with rucaparib alone): 97.5% (active) | viability ([12]; at 0.00488 µM, OCI-P5x cells, without rucaparib): 97.3% (active) | viability ([12]; at 0.0195 µM, OCI-C5x cells, with rucaparib 10 µM, 100% = cells with rucaparib alone): 64.4% (active) | viability ([12]; at 0.0195 µM, OCI-C5x cells, without rucaparib): 66.5% (active) | viability ([12]; at 0.0195 µM, OCI-P5x cells, with rucaparib 20 µM, 100% = cells with rucaparib alone): 82.4% (active) | viability ([12]; at 0.0195 µM, OCI-P5x cells, without rucaparib): 90% (active) | viability ([12]; at 0.0781 µM, OCI-C5x cells, with rucaparib 10 µM, 100% = cells with rucaparib alone): 38.4% (active) | viability ([12]; at 0.0781 µM, OCI-C5x cells, without rucaparib): 48.1% (active) | viability ([12]; at 0.0781 µM, OCI-P5x cells, with rucaparib 20 µM, 100% = cells with rucaparib alone): 54.9% (active) | viability ([12]; at 0.0781 µM, OCI-P5x cells, without rucaparib): 77.6% (active) | viability ([12]; at 0.313 µM, OCI-C5x cells, with rucaparib 10 µM, 100% = cells with rucaparib alone): 20.3% (active) | viability ([12]; at 0.313 µM, OCI-C5x cells, without rucaparib): 29.5% (active) | viability ([12]; at 0.313 µM, OCI-P5x cells, with rucaparib 20 µM, 100% = cells with rucaparib alone): 31.5% (active) | viability ([12]; at 0.313 µM, OCI-P5x cells, without rucaparib): 66.2% (active) | viability ([12]; at 1.25 µM, OCI-C5x cells, with rucaparib 10 µM, 100% = cells with rucaparib alone): 16.4% (active) | viability ([12]; at 1.25 µM, OCI-C5x cells, without rucaparib): 26.3% (active) | viability ([12]; at 1.25 µM, OCI-P5x cells, with rucaparib 20 µM, 100% = cells with rucaparib alone): 24% (active) | viability ([12]; at 1.25 µM, OCI-P5x cells, without rucaparib): 64.7% (active) | viability ([12]; at 5 µM, OCI-C5x cells, with rucaparib 10 µM, 100% = cells with rucaparib alone): 14.7% (active) | viability ([12]; at 5 µM, OCI-C5x cells, without rucaparib): 20.8% (active) | viability ([12]; at 5 µM, OCI-P5x cells, with rucaparib 20 µM, 100% = cells with rucaparib alone): 19% (active) | viability ([12]; at 5 µM, OCI-P5x cells, without rucaparib): 56.3% (active)

CN=C(NS(=O)(=O)c1ccc(Cl)cc1)N1C[C@H](c2ccccc2)C(c2ccc(Cl)cc2)=N1
fold change [9, 18]: 0.982 (inactive) | fold change [9, 13]: 1.16 | cell count [9, 14]: 5510 | cell count [9, 15]: 5610

CCNC(=O)CC1N=C(c2ccc(Cl)cc2)c2cc(OC)ccc2-n2c(C)nnc21 (stereo unspecified)
AC50 [2]: 16.6 µM (active) | outcome [3]: inactive | outcome [4]: inactive | outcome [6]: inactive | outcome [7]: inactive | fold change [9, 18]: 0.886 (inactive) | fold change [9, 13]: 0.522 | cell count [9, 14]: 5810 | cell count [9, 15]: 6550 | z-score [10, 16]: 0.755 (inactive) | z-score [10, 17]: -2.99

Reference: PubChem BioAssay
